ELG1 genotoxic = qHTS screen for small molecules that induce genotoxicity in human embryonic kidney (HEK293T) cells expressing luciferase-tagged ELG1; Potency, µM (titrated, usually from 46 µM), usual class: activators; AID 504466, 2011; 1.3% of 330,000 active; HEK293T ELG1-luciferase reporter, luminescence, 16 h; note: nearly all actives have a fitted effect of over 60% in size
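Reporter readout depends on ELG1 protein level, which increases with genetic stress. After 16 hr compound exposure at 37 °C, luciferase activity was quantified using ONE-Glo.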
FLuc modulator = qHTS profiling assay for firefly luciferase inhibitor/activator using purifed enzyme and Km concentrations of substrates (counterscreen for miR-21 project) | purified FLuc, Km substrates, luminescence inhibition | Potency, µM (highest dose often 57.5 µM), hits mostly inhibitors | 6.9% of 360,000 active | AID 588342, 2011; note: nearly all actives have a fitted effect of over 55% in size
Target sequence (P08659 whole entry, looked up): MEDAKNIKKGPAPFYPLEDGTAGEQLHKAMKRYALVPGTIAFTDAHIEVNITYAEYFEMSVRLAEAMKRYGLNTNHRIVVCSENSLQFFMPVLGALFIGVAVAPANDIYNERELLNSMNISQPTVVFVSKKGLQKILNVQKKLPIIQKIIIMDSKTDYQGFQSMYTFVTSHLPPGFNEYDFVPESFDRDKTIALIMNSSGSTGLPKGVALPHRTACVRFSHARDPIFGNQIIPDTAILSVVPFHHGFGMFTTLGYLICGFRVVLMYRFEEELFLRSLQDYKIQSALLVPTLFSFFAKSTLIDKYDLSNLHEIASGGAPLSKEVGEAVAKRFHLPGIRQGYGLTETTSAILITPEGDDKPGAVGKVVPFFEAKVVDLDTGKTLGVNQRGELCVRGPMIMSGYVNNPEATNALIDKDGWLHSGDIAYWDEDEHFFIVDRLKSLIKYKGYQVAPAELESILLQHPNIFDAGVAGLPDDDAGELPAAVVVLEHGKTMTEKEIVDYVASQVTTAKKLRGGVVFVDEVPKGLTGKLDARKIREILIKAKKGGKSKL
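Purified P. pyralis luciferase, 10 nM final, with Km-level 10 uM D-luciferin and 10 uM ATP in 50 mM Tris acetate pH 7.5, 10 mM Mg acetate, 0.01% Tween-20, 0.05% BSA; 6-point qHTS titration about 60 µM downward; luminescence read.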
SMN2 splice up = qHTS Assay for Enhancers of SMN2 Splice Variant Expression; HEK293 SMN2-luciferase splicing reporter, luminescence, 30-36 h; AID 1458, 2008; 2.8% of 210,000 active; Potency, µM (series often up to 46.1 µM), usual class: activators; note: nearly all actives have a fitted effect of over 55% in size
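HEK293 cells carry an SMN2 minigene-luciferase reporter in which exon 7 inclusion puts luciferase in frame. Cells were seeded at 2000 cells/well, attached for 10-12 hours, then exposed to compounds for 30-36 hours at 37C before ONE-Glo luminescence.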
ELG1 repair inh = qHTS screen for small molecules that inhibit ELG1-dependent DNA repair in human embryonic kidney (HEK293T) cells expressing luciferase-tagged ELG1 | HEK293T ELG1-luciferase reporter, luminescence, 16 h; DNA damage induced by 5-fluorouridine | Potency, µM (doses to about 46.1 µM), usual class: inhibitors | 2.3% of 330,000 active; note: nearly all actives have a fitted effect of over 55% in size
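In this reporter screen, reduction of luminescence relative to DMSO vehicle indicated activity. Compounds and 5-fluorouridine were added together to 2,000 cells per well, incubated for 16 hr at 37 °C, then developed with ONE-Glo.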
Rab9 prom act = qHTS Assay for Rab9 Promoter Activators; Huh7 Rab9 promoter-luciferase reporter, luminescence, 24 h; 2.8% of 320,000 active; Potency, µM (top dose mostly 9.22 µM), actives largely listed as activators; AID 485297, 2010; note: nearly all actives have a fitted effect of over 60% in size
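Using Huh7 cells stably transfected with Rab9 promoter–luciferase, compounds were incubated 24 h at 37 °C, 5% CO2; luciferase luminescence was read 10 min after reagent addition.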
NPC1 prom act = qHTS Assay for NPC1 Promoter Activators; Potency, µM (doses to about 9.22 µM), usual class: activators; 2.4% of 320,000 active; Huh7 NPC1 promoter luciferase reporter, 24 h; note: nearly all actives have a fitted effect of over 60% in size
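Readout is luciferase luminescence, reflecting NPC1 promoter activation in stably transfected Huh7 cells after 24 h compound exposure at 37 °C in reduced-serum medium with 10% FBS.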
Numbers stand for hits; [ ] = dose if it differs, or a comment. Shown are actives, neighbours in structure and some others; about 9.2% of the full set was active somewhere. Calls come from the whole dose curve; as a rule, active = well fitted curve in the direction sought with a large enough effect; inconclusive = small, poorly fitted or top-dose-only effect, or another doubt; inactive = no such curve, though single readings can be large; an effect the other way counts as inactive or inconclusive.

Screening CCCC(=O)Nc1ccc2c(c1)Cc1ccccc1-2 returned ELG1 genotoxic inconclusive, FLuc modulator 9.5µM, ELG1 repair inh inconclusive, Rab9 prom act 2.5µM and NPC1 prom act 1.8µM.
CCOc1ccc(CCNC(=O)Cn2ncc3c(=O)oc4ccc(C)cc4c32)cc1 was read as FLuc modulator inactive and SMN2 splice up inactive.
O=C(c1csc(Nc2cccc3ccccc23)n1)N1CCCC1 was read as ELG1 genotoxic inactive, FLuc modulator inactive, ELG1 repair inh inactive, Rab9 prom act inactive and NPC1 prom act inactive.
Screening O=C(Nc1nnc(SCC(=O)N2CCCCC2)s1)c1ccc(F)cc1F returned ELG1 genotoxic inactive, FLuc modulator 8.49µM, ELG1 repair inh inconclusive, Rab9 prom act inactive and NPC1 prom act inactive.
Cc1ccc(C)c(N2CCN(C(=O)Nc3ccc4c(c3)N(C)C(=O)CS4)CC2)c1 was read as ELG1 genotoxic inactive, FLuc modulator inconclusive, ELG1 repair inh 6.5µM, Rab9 prom act inactive and NPC1 prom act inactive.
Screening Cc1cccc(C)c1NC(=O)CN(Cc1ccc(Br)cc1)S(=O)(=O)c1ccccc1 returned FLuc modulator inactive and SMN2 splice up inactive.
For O=C(O)CCC(=O)N1CCN(c2ccc(C(=O)c3ccc(F)cc3)cc2)CC1 the results were ELG1 genotoxic inactive, FLuc modulator inconclusive, SMN2 splice up inactive, ELG1 repair inh inactive, Rab9 prom act inactive and NPC1 prom act inactive.
For O=c1oc(Nc2cccc(F)c2)nc2ccccc12 the results were ELG1 genotoxic 18µM, FLuc modulator inconclusive, SMN2 splice up inconclusive, ELG1 repair inh inconclusive, Rab9 prom act 2.2µM and NPC1 prom act 2.2µM.
Screening O=C(CCCc1ccccc1)Nc1cccc([N+](=O)[O-])c1 returned ELG1 genotoxic inconclusive, FLuc modulator inconclusive, ELG1 repair inh inconclusive, Rab9 prom act inconclusive and NPC1 prom act 3.5µM.
CC(C)NC(=O)CCCOc1ccc(Cl)cc1Cl was read as ELG1 genotoxic inconclusive, FLuc modulator inconclusive, SMN2 splice up inactive, ELG1 repair inh inconclusive, Rab9 prom act inactive and NPC1 prom act inactive.
`CCCCOc1ccc(S(=O)(=O)Nc2cccnc2)cc1` gave ELG1 genotoxic inactive, FLuc modulator inactive, SMN2 splice up inactive, ELG1 repair inh inactive, Rab9 prom act inactive and NPC1 prom act inactive.
For CCCCNc1ncnc2c1cnn2-c1ccc(Cl)cc1 the results were ELG1 genotoxic 2.3µM, FLuc modulator 2.7µM, SMN2 splice up 5µM, ELG1 repair inh inconclusive, Rab9 prom act inconclusive and NPC1 prom act inconclusive.
For CCOc1ccc(C(C(=O)NC2CCCCC2)N(CCOC)C(=O)c2snc(C(N)=O)c2N)cc1 (stereo not given) the results were ELG1 genotoxic inactive, FLuc modulator inactive, ELG1 repair inh inactive, Rab9 prom act inactive and NPC1 prom act inactive.
For FC(F)(F)c1ccc(N=Cc2sc(N3CCOCC3)nc2-c2ccccc2)cc1 the results were ELG1 genotoxic inactive, FLuc modulator inactive, SMN2 splice up inactive, ELG1 repair inh inconclusive, Rab9 prom act inactive and NPC1 prom act inactive.
Screening COc1ccc(NC(=O)c2cc(-c3ccccc3O)n[nH]2)cc1Cl returned ELG1 genotoxic inactive, FLuc modulator inactive, ELG1 repair inh inconclusive, Rab9 prom act inactive[1.84 µM] and NPC1 prom act inactive.
COc1cc(OC)c(N(C)S(=O)(=O)c2cccc(C(=O)Nc3nc(C)cs3)c2)cc1Cl was read as ELG1 genotoxic inactive, FLuc modulator inactive, ELG1 repair inh 18µM, Rab9 prom act inactive and NPC1 prom act inactive.
Screening Cc1nc(N/N=C/c2ccc(Br)cc2)cc(N2CCOCC2)n1 returned ELG1 genotoxic inactive, FLuc modulator inactive, ELG1 repair inh 14.6µM, Rab9 prom act inactive and NPC1 prom act inactive.
`CCOc1ccccc1-n1ccnc(NCc2ccc(F)cc2)c1=O` gave FLuc modulator inactive.
`Cc1cccc(NC(=O)CSc2ccc(-c3ccc4c(c3)OCO4)nn2)c1C` gave ELG1 genotoxic inactive, FLuc modulator inactive, SMN2 splice up inactive, ELG1 repair inh inconclusive, Rab9 prom act inactive and NPC1 prom act inactive.
`COc1ccccc1/C=C/C=N/n1c(-c2ccc(Cl)cc2)n[nH]c1=S` gave ELG1 genotoxic inactive, FLuc modulator inconclusive, ELG1 repair inh inconclusive, Rab9 prom act inactive and NPC1 prom act inactive.
Screening CCOC(=O)c1c(-c2ccc(OCC)cc2)csc1NC(=O)CCN1C(=O)c2ccccc2C1=O returned ELG1 genotoxic inactive, FLuc modulator inactive, SMN2 splice up inactive, ELG1 repair inh 11.6µM, Rab9 prom act inactive and NPC1 prom act inactive.
COc1ccc(-c2cc(C(=O)Nc3cccnc3)c3ccccc3n2)cc1OC was read as ELG1 genotoxic inactive, FLuc modulator 11µM, ELG1 repair inh inconclusive, Rab9 prom act inactive and NPC1 prom act inactive.
For COc1cc2cc(C#N)c(SCC(=O)Nc3cc(C)on3)nc2cc1OC the results were ELG1 genotoxic inactive, FLuc modulator inactive, ELG1 repair inh inactive, Rab9 prom act inactive and NPC1 prom act inactive.
`CS(=O)(=O)N1CCc2cc(-c3csc(NC(=O)Cc4cccs4)n3)ccc21` gave ELG1 genotoxic inactive, FLuc modulator inconclusive, ELG1 repair inh 5.8µM, Rab9 prom act inactive and NPC1 prom act inactive.
Screening CCN(CC(=O)NCc1ccc(Cl)cc1)C(=O)c1cc(OC)cc(OC)c1 returned ELG1 genotoxic inactive, FLuc modulator inactive, ELG1 repair inh inactive, Rab9 prom act inactive and NPC1 prom act inactive.
For CC(C)(C)c1ccc(S(=O)(=O)NCC(=O)N2CCN(Cc3ccccc3)CC2)cc1 the results were ELG1 genotoxic inactive, FLuc modulator inactive, ELG1 repair inh inactive, Rab9 prom act inactive and NPC1 prom act inactive.
Screening Cc1[nH]c(=O)[nH]c(=O)c1S(=O)(=O)Nc1ccc(Br)cc1F returned ELG1 genotoxic inactive, FLuc modulator inactive, ELG1 repair inh inactive, Rab9 prom act inactive and NPC1 prom act inactive.
For O=[N+]([O-])c1cc(-c2nnc(Nc3ccccc3)c3ccccc23)ccc1N1CCOCC1 the results were ELG1 genotoxic inactive, FLuc modulator inactive, SMN2 splice up inactive, ELG1 repair inh 18.4µM, Rab9 prom act inactive and NPC1 prom act inactive.
COc1ccc(N2CCN(C(=O)c3c(C)nn(-c4ccc(F)cc4)c3-n3cccc3)CC2)cc1 was read as FLuc modulator inactive.
Screening Cc1cccc(Nc2ccc(NCc3ccccc3)nn2)c1 returned ELG1 genotoxic inactive, FLuc modulator 15µM, SMN2 splice up inactive, ELG1 repair inh inconclusive, Rab9 prom act inconclusive and NPC1 prom act inconclusive.
